Screens (PubChem BioAssay)
MARV entry inh: blocks Marburg virus binding to or entry into cells; Marburg virus pseudotyped entry inhibition, cell reporter; Potency, µM (series often up to 37.8 µM), inactives show at the top dose activity change, negative = inhibition, hits mostly inhibitors; hit rate 1.8% among 300,000; calls by dose curve; tested in HEK293 cells; further: potency means the concentration at half of the fitted maximal effect; on the % scale 0 is the no-effect control and ±100 the full control effect
Vaccinia mCherry: vaccinia inhibition (mCherry reporter). Vaccinia virus mCherry reporter infection, fluorescence. hit rate 0.63% among 310,000. Potency, µM (titrated, usually from 36.5 µM), for inactives: top-dose activity change, negative = inhibition, usual class: inhibitors. AID 720579; calls by dose curve; tested in A549 cells; further: potency means the concentration at half of the fitted maximal effect; on the % scale 0 is the no-effect control and ±100 the full control effect; nearly all actives have a fitted effect of over 35% in size
CHX counter: affects cycloheximide protein synthesis inhibition readout, counter-screen; cell reporter, cycloheximide protein synthesis inhibition counterscreen; max response, %; hit rate 12% among 300,000; AID 2314; in the data active means max response mostly above about 13%, no sharp cut-off; inactive means mostly below about 14%; further: read at 38.3 µM for the half of the compounds with a filed dose; 0% is about no effect
Lassa entry inh: inhibitors of Lassa virus binding or cell entry; Lassa virus pseudotype entry inhibition, cell reporter; AID 540256; hit rate 1.2% among 300,000; Potency, µM (top dose mostly 37.9 µM), for inactives: at the top dose activity change, negative = inhibition, most hits filed as inhibitors; calls by dose curve; tested in HEK293 cells; further: potency means the concentration at half of the fitted maximal effect; on the % scale 0 is the no-effect control and ±100 the full control effect; nearly all actives have a fitted effect of over 50% in size
Vaccinia Venus: inhibitors of vaccinia virus (Venus reporter); Vaccinia virus Venus reporter expression, fluorescence; Potency, µM (highest dose often 36.5 µM), without a hit: at the top dose activity change, negative = inhibition, actives largely listed as inhibitors; hit rate 0.46% among 330,000; AID 720580; calls by dose curve; tested in A549 cells; further: potency means the concentration at half of the fitted maximal effect; on the % scale 0 is the no-effect control and ±100 the full control effect; nearly all actives have a fitted effect of over 30% in size
Shiga toxin inh: Shiga toxin inhibition; hit rate 9.2% among 290,000; Vero cells, Shiga toxin protein synthesis inhibition reporter; AID 2315; inhibition, % at 38.7 µM; in the data active means inhibition mostly above about 28%, no sharp cut-off; inactive means mostly below about 43%; further: 0% is about no effect
Active calls of the source: *; i = inactive; ? = inconclusive; nt = no result given; ! = not active in a repeat; [ ] = another dose, or the depositor's remark. Many of the other results were omitted from the sample, so hits are more common in it than they were.

SMILES	MARV entry inh	Vaccinia mCherry	CHX counter	Lassa entry inh	Vaccinia Venus	Shiga toxin inh
N#C[C@H]1[C@H](c2ccccc2)[C@](C#N)(C(=O)c2ccccc2)[C@@H]2C=Cc3ccccc3N21	nt	nt	42*	nt	nt	55
CCOc1ccc(C(=O)Nc2nnc(NC(=S)Nc3ccccc3)s2)cc1	-4%	-12%	26*	-8%	-12%	70*
N/C(=N\OC(=O)c1ccccc1Br)c1ccc([N+](=O)[O-])cc1	nt	nt	10*	nt	nt	19*
CCOC(=O)C1=C(COC(=O)CSc2ccc(C)cc2C)NC(=O)NC1C (configuration not stated)	-3%	-6%	nt	-10%	-5%	nt
CC(C)(C)c1ccc(C(=O)NCc2cccnc2)cc1	26%	nt	26	?	nt	47
CCN(CC)C(=O)c1sc2c(c1C)c(=O)n(-c1ccc(C)c(C)c1)c(=O)n2Cc1cccc(Cl)c1	nt	?	nt	-1%[46.1 µM]	-20%	nt
O=C(c1cc2cc([N+](=O)[O-])ccc2s1)N1CCCCC1	nt	nt	28*	nt	nt	35
COc1ccc(Cn2c(CO)cnc2SCc2cccc(C)c2)cc1	nt	-6%	nt	5%[46.1 µM]	0%	nt
O=C(O)c1cc(=O)c2cccc(O)c2[nH]1	nt	-14%	3	nt	-8%	-2
CC(=O)[C@]1(O)CCC2C3CCC4=CC(=O)CC[C@@]4(C)C3CC[C@]21C (some centres not stated)	nt	14%	nt	nt	15%	nt
Cc1ccc(-n2ncc3c(=O)n(CC(N)=O)cnc32)cc1	nt	nt	-2	nt	nt	-1
Cc1cc(C)c2c(CN3CCN(CCO)CC3)cc(=O)oc2c1	-10%	nt	72*	-4%	nt	57*
O=C(Nc1nc(-c2cccs2)cs1)c1ccc(S(=O)(=O)N2CCCC2)cc1	12µM*	?	-6	21µM*	?	3
C/C(=C\c1ccccc1)C(=O)NCc1ccco1	nt	31%	36*	nt	-10%	66*
CC(=O)Nc1ccc(N=Nc2ccccc2)cc1	?	-27%	49*	3%	-11%	65*
O=C1CC(N2CCOCC2)=NN1c1ccc([N+](=O)[O-])cc1	17%	i	18*	?	-14%	29
O=C(Nc1cccc(-c2cn3cccnc3n2)c1)c1ccc2c(c1)OCO2	-3%	nt	9	10%	nt	14
Cc1ccc(NC(=O)c2cc(-c3cccc(O)c3)on2)cc1C	nt	i	47*	nt	-11%	78*
c1ccc(COc2ccc(OCCN3CCCC3)cc2)cc1	?	-8%	50*	11%	-1%	69*
Cc1cc(C)c(COc2ccc(/C=N/n3c(C)n[nH]c3=S)cc2)c(C)c1	7%	-12%	9	-17%	-15%	30*
CCc1ccc(-n2nc3cc(C)c(NC(=O)c4cc(OC)cc(OC)c4)cc3n2)cc1	?	-18%	nt	-12%[46.1 µM]	-16%	nt
Cc1nn(Cc2nnc(SCC(=O)Nc3ccc(Cl)cc3)n2C)c(C)c1[N+](=O)[O-]	1%	?	-1	15%	-25%	19
CCc1ccc(OCCCOc2ccc(C=O)cc2)cc1	0%	-20%	19*	22%	-12%	78
O=C(Nc1ccc(-c2nc3cc(Cl)ccc3c(=O)o2)cc1)c1ccco1	14%	-4%	-1	-3%	1%	-3
O=C(Nc1ccc2c3c(cccc13)CC2)c1ccc(Br)o1	17%	-23%	23	18%	-8%	7
SMILES	MARV entry inh	Vaccinia mCherry	CHX counter	Lassa entry inh	Vaccinia Venus	Shiga toxin inh
CCCSc1ncc(Cl)c(C(=O)Nc2c(C(=O)c3ccc(C)cc3)oc3ccccc23)n1	?	-14%	nt	?	-9%	nt
O=[N+]([O-])c1ccc(NC(=S)NCCc2ccc(Cl)cc2)cc1	?	?	5	?	11µM*	-7
CC(C)(CO)C(O)C(=O)NCCC#N (configuration not stated)	nt	13%	-2	nt	4%	29
Cc1ccc(N2CC(C(=O)NCc3nnnn3-c3ccc(C)c(C)c3)CC2=O)cc1C (configuration not stated)	nt	-14%	nt	-25%[46.1 µM]	-15%	nt
Cc1cnccc1CN(C)Cc1nc(Cc2ccccc2Cl)no1	3%[46.1 µM]	-16%	12	?	-15%	-16
N#Cc1ncc(N=Cc2ccc(N(CCCl)CCCl)cc2)s1	0.79µM*	?	nt	0.71µM*	-21%	nt
Cc1ccc(C(=O)Nc2cccc(C(=O)O)c2)cc1	?	nt	42*	5.8µM*	nt	71*
CCCC(=O)Nc1ccc(Nc2ccccc2)cc1	?	i	23*	0%	-9%	35*
CNC(=S)N(CCc1c(C)[nH]c2ccccc12)Cc1cccnc1	-12%[46.1 µM]	?	-3	-23%[46.1 µM]	-8%	-5
C#CC1(O)CCC2C3CCC4=CC(=O)CCC4=C3C=CC21C (configuration not stated)	0%	-4%	nt	-9%[46.1 µM]	-2%	nt
CCOC(=O)c1c(NC(=O)CSc2nnnn2-c2ccccc2)sc2c1CC(C)(C)NC2(C)C	?	-28%	-3	?	?	-13
O=C(NC(=S)NCC1CCCO1)c1ccc([N+](=O)[O-])cc1 (configuration not stated)	-9%	-21%	9	1%	-18%	10
O=C(O)CC1SC(N/N=C/c2ccc(Br)cc2)NC1=O (configuration not stated)	10%	nt	44*	7%	nt	79*
CCn1nccc1C(=O)Nc1ccc(C(=O)OC(C)C)cc1	nt	nt	24*	nt	nt	nt
CC(=O)c1ccc(-c2ccc(C(=O)N3CCCc4ccccc43)o2)cc1	?	-27%	27*	?	-17%	142
COc1ccc(C(=S)N2CCOCC2)cc1OC(=O)c1ccc(C)cc1	-3%[46.1 µM]	?	-5	-15%[46.1 µM]	-9%	-10
c1ccc(-c2csc(Nc3cccnc3)n2)cc1	-28%[46.1 µM]	?	54*	0%	?	118*
Cc1ccc(N(CC(=O)Nc2ccc3c(c2)OCCO3)S(C)(=O)=O)cc1	?	i	54*	22%	1%	60*
O=C(/C=C/c1cccc(Cl)c1)Nc1ncccn1	28%	-9%	15	9%	8%	55*
CC1(C)CCC(=O)N2CC[C@H]3C[C@H](OC(=O)Nc4ccc5c(c4)OCO5)C[C@@H]1[C@H]32	nt	i	20*	nt	-18%	23*
Nc1nnc(-c2cc3ccccc3oc2=O)s1	?	nt	44*	1%	-7%	152*
N#Cc1c2n(c3c(=O)n(CC(=O)c4ccc([N+](=O)[O-])cc4)cnc13)CCCCC2	-4%	-9%	-4	-10%	-12%	-12
C[C@@H](CO)NC(=O)c1[nH]cnc1C(=O)Nc1ccc(CNC(=O)OC(C)(C)C)cc1	nt	i	nt	nt	-16%	nt
CC1CCC(=O)N(CCOc2ccccc2)CC1 (configuration not stated)	nt	i	39*	nt	-1%	58*
Cc1ccc(-c2nnc(-c3ccc(NC(=O)Cc4cccs4)cc3)o2)cc1	?	-9%	6	?	-13%	7
O=C(CNC(=O)C1CCCCC1)Nc1ccc(F)c(Cl)c1	0%	-6%	12	-6%	-20%	44
Cc1ccc(NC(=O)CC(=O)Nc2ccc(C)cc2C)c(C)c1	nt	i	7	nt	-6%	3
O=S(=O)(c1ccc(Cl)cc1)c1nnn2c1nc(NC1CCCCC1)c1sccc12	nt	i	nt	-1%[46.1 µM]	-29%	nt
CN(C)C(CNC(=O)/C=C/c1cccc(Cl)c1)c1ccccc1 (configuration not stated)	?	-2%	4	-20%	-21%	7
